Each structure is given as a SMILES string. Screen size: about 580,000 compounds; about 6,100 (1.1%) were called active. Roughly 15% stayed inconclusive and do not appear here. What follows is part of a selection rich in actives, with near analogues and random picks from the rest. A call without a number means that no potency is given here. Unmarked numbers belong to inactive results. Calls come from the whole dose curve; as a rule, active = well fitted inhibition curve with a large enough effect; inconclusive = small, poorly fitted or top-dose-only effect, or another doubt; inactive = no such curve, though single readings can be large or run the other way.
Potency is the fitted concentration of half-maximal effect.

Sequence of Polyunsaturated fatty acid lipoxygenase ALOX12 (Homo sapiens) (P18054 whole entry, looked up): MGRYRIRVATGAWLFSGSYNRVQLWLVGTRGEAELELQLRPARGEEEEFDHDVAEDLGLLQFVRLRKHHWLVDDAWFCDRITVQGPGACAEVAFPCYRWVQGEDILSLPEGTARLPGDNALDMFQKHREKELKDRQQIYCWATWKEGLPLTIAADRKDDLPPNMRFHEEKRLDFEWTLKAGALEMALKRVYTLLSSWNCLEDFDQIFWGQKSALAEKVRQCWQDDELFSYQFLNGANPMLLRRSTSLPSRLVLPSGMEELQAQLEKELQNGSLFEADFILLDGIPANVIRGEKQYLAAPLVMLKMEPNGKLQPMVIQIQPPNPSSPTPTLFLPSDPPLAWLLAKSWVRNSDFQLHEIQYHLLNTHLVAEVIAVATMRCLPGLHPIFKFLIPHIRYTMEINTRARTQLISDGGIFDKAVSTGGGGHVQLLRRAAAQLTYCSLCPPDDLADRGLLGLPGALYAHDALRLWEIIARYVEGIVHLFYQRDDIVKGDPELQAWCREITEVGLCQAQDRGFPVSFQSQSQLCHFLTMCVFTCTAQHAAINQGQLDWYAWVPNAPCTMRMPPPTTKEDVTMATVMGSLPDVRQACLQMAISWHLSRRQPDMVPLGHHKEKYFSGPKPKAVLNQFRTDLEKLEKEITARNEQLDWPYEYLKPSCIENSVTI

This assay addresses Polyunsaturated fatty acid lipoxygenase ALOX12 (Homo sapiens) (UniProt P18054). Put plainly: Primary qHTS assay for inhibitors of human arachidonate 12S-lipoxygenase (ALOX12): Round 2. The following applies: purified 12hLO, xylenol orange hydroperoxide absorbance; series mostly up to 108 µM. In a few lines:
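Purified human 12hLO (150 nM final) in 25 mM Hepes, 0.01% Triton X-100, pH 7.0 was preincubated 15 min at room temperature with compound. Then 40 uM arachidonic acid was added, 30 min. Hydroperoxide was read by Fe-XO absorbance ratio 573/405 nm.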
Background: qHTS replaces the single test concentration by a dilution series.
As for `O=C(c1cccc(Cl)c1)N1CCc2nc(C3CC3)nc(-c3ccc(Cl)cc3)c2C1`, the Potency result is “inactive”.
Still for that read-out and setting: for `Cc1cnc(-c2ccncc2)n1CCN` the value was 3.55 µM (active); for `CCn1nc(C(=O)Nc2ccccc2Oc2ccccc2)c2ccccc2c1=O`, “inactive”.
Same read-out and setting: as for `C=CCn1c(N2CCC(C(N)=O)CC2)nc2c1c(=O)[nH]c(=O)n2C`, the entry is “inactive”; as for `CCOC(=O)N1CCN(C(=S)Nc2ccc(C)cc2C)CC1`, “inactive”.
Still for that read-out and setting: for `C=CCNCc1ccc(Cl)c(Cl)c1` the value was “inactive”.
Take `CC1=C[C@@H](CN(C)CCc2ccccn2)[C@H](C(C)C)C[C@H]1Cc1nnc(-c2ccccc2F)o1`: the Potency entry is “inactive”.
The same measure, in the same setting: as for `NCCC(=O)Nc1ccccn1`, the entry is “inactive”; as for `Fc1ccc(N/N=C/c2ccc(-c3ccccc3)cc2)c(F)c1`, 2.24 µM (active); as for `CCCCN(C)C(=O)CCNC(=O)Cn1cnc2sc3c(c2c1=O)CCCC3`, “inactive”.
Regarding `COc1cc(S(=O)(=O)Nc2ccccc2OC)ccc1NC(C)=O`, the Potency entry is “inactive”.
On the same count and under the same terms, as for `NC(=O)c1ccc(S(=O)(=O)N2CCN(C(=O)c3cc4c(s3)CCC4)CC2)cc1`, the entry is “inactive”; as for `CC1=C[C@@H](CNC2CCN(C)CC2)[C@H](C(C)C)C[C@H]1Cc1nc2ccccc2[nH]1`, “inactive”.
As for `C[C@]12CCC3=C4CCC(=O)C=C4CC[C@@H]3[C@H]1CC[C@@]2(O)CC#N`, the Potency was 19.3 µM (active).
Still for that read-out and setting: as for `O=C(CCC1CCCCC1)NC(N1CCCCC1)(C(F)(F)F)C(F)(F)F`, the entry is “inactive”.
Still for that read-out and setting: as for `Cc1cccc(N2CCN(C(=O)c3ccccc3NC(=O)C3CCCCC3C(=O)O)CC2)c1` (configuration not stated), the entry is “inactive”; as for `COc1ccc2cc(C(=O)C3CCCN(C(=O)c4sc(C)nc4C)C3)ccc2c1` (configuration not stated), “inactive”.
As for `Cc1ccc(-c2csc(Nc3ccccc3)n2)c(C)c1`, the Potency entry was “inactive”.
Still for that read-out and setting: for `O=C(NCc1ccc(Cl)cc1)c1cc(-c2ccc[nH]2)n[nH]1` the value was 31.6 µM (active).
Still for that read-out and setting: as for `CNC(=O)CNC(=O)c1n[nH]c(=O)c2ccccc12`, the entry is “inactive”.
Same read-out and setting: for `CCCn1c(C)c(C)c(-c2nc3ccccc3[nH]2)c1NC(=O)CC(C)C` the value was “inactive”.
With `Cc1ccc(NC(=O)CCc2nc(C(C)(C)C)no2)nc1`, the Potency entry was “inactive”.
In the case of `Fc1ccc(OC2CN(Cc3cccnc3)C2)c(F)c1`, the activity change, negative = inhibition is 10.3% [at 12.5 µM].
Consider `Cc1ccc(NC(NC(=O)c2cccc(C)c2)C(Cl)(Cl)Cl)cc1` (configuration not stated), for which the Potency entry was “inactive”.
On to `CCn1cc(CN2CCCC23CCN(c2ccc(C(F)(F)F)cn2)CC3)cc1C#N`, for which the Potency entry is “inactive”.
On the same count and under the same terms, as for `O=C(/C=C/c1ccccc1O)c1ccc(Cl)cc1Cl`, the figure is 39.8 µM (active).
Regarding `COc1ccc(NC(=O)O[C@@H]2CO[C@H]3[C@@H]2OC[C@@H]3NC(=S)Nc2cccc3ccccc23)cc1`, the Potency entry was “inactive”.
Same read-out and setting: as for `COc1cc(/C=C/C(N)=O)cc(OC)c1OC`, the entry is “inactive”; as for `O=C(NC(=S)Nc1cccc2c(O)cccc12)c1cccc(Br)c1`, 17.8 µM (active).
Still for that read-out and setting: as for `CCCCc1ccc(Nc2nnc(SCC(=O)NC(C)C)s2)cc1`, the entry is “inactive”.
On the same count and under the same terms, for `CCOC(=O)N1CCN(C(=O)c2ccc3c(=O)n(CCc4ccc(OC)c(OC)c4)c(=O)[nH]c3c2)CC1` the value was “inactive”.
On to `CCCNC(=O)c1cn(-c2ccccc2)nc1-c1cccnc1`, for which the Potency entry is “inactive”.
On the same count and under the same terms, for `O=C(O)CCC(=O)C(CC(=O)O)CC(=O)O` the value was “inactive”; for `O=C(NCCCN1CCN(Cc2ccccc2)CC1)c1ccccc1C(F)(F)F`, “inactive”; for `O=C(CSc1ccncc1)N1CCCC(O)(CN2CCCC2)C1` (configuration not stated), 25.1 µM (active).
Same read-out and setting: for `COc1ccc(C(=O)COC(=O)c2ccc3c(c2)OCCO3)cc1` the value was “inactive”.
Still for that read-out and setting: as for `CC(=O)c1ccc(NC(=O)C(C)Sc2nnc(-c3ccco3)n2-c2ccccc2)cc1` (configuration not stated), the entry is “inactive”.
Turning to `COc1ccccc1NC(=O)c1cc2ccccc2cc1OCC(N)=O`, the Potency was 35.5 µM (active).
On the same count and under the same terms, for `CCOc1ccc(NC(=O)Nc2ccc(CN3CCOCC3)cc2)cc1` the value was “inactive”; for `O=C(O)/C=C/c1ccccc1Cl`, “inactive”.
For the compound `COc1ccc(/C=C2/C(=O)OCc3cc(OC)c(OC)cc32)c(OC)c1`, the Potency result is “inactive”.
For `Cc1ccccc1CN1CCCn2nc(C)c(-c3cccnc3N3CCOCC3)c21`, the Potency was 28.2 µM (active).
On the same count and under the same terms, as for `COc1ccc(OC)c(NC(=O)c2nc3ccccc3nc2N2CCCC2)c1`, the entry is “inactive”; as for `Cc1ccc(-c2cc(N3CCCN(C(=O)COc4ccccc4)CC3)n[nH]2)cc1C`, “inactive”; as for `Cc1ccc(/C=C/C(=O)c2cc3ccccc3o2)s1`, “inactive”.
On the same count and under the same terms, as for `O=C(NC1CCc2ccccc21)c1cc(COc2ccc3c(c2)OCO3)[nH]n1` (configuration not stated), the entry is “inactive”; as for `COc1cccc(-c2cn3c(n2)NCCC3)c1`, “inactive”; as for `O=[N+]([O-])c1ccccc1CN1C[C@H](O)C[C@H]1c1nc(-c2ccc(F)cc2)no1`, 39.8 µM (active).
The same measure, in the same setting: for `CCOC(=O)Cn1c2c(c(-c3ccccc3OC)cc1=O)CCCC2` the value was “inactive”; for `Cc1cccc(Cn2c(=O)n(CCC(=O)NCCc3ccc(Cl)cc3)c(=O)c3sccc32)c1`, “inactive”.
Regarding `CN(CC(=O)Nc1ccc2c(c1)OC1(CCCCC1)O2)Cc1cccs1`, the Potency entry was “inactive”.
On the same count and under the same terms, as for `CCOC(=O)c1c(NC(=O)C2(C)Cc3ccccc3C(=O)O2)sc2c1CCCC2` (configuration not stated), the entry is “inactive”; as for `CCC(=O)Nc1cccc(C(=O)OCc2cc(=O)n3nc(CC)sc3n2)c1`, “inactive”.
Same read-out and setting: for `COCCNc1cc(-c2c(C)noc2C)ncn1` the value was 39.8 µM (active); for `CC(C)(C)CC(C)(C)NCc1ccco1`, “inactive”; for `CCCCC(CC(C)O)c1n[nH]c(=S)n1-c1ccccc1` (configuration not stated), “inactive”.
The same measure, in the same setting: as for `Cn1c(-c2sccc2OCc2cccc(C(F)(F)F)c2)n[nH]c1=S`, the figure is 28.2 µM (active); as for `O=C(COC(=O)c1cccc(NS(=O)(=O)c2ccccc2)c1)NCc1cccs1`, “inactive”; as for `O=C(CCn1ccc(=O)[nH]c1=O)N[C@@H]1COCC[C@@H]1OCc1ccccc1`, “inactive”.
Consider `O=[N+]([O-])c1cc(Cl)cc(/C=N/NC(=S)Nc2cc(S(=O)(=O)N3CCOCC3)ccc2Cl)c1O`, for which the Potency is 25.1 µM (active).
Same read-out and setting: as for `CN(Cc1ccon1)C(=O)c1coc(COc2ccc(F)cc2Cl)n1`, the entry is “inactive”.
The same measure, in the same setting: for `O=C(NC1CCN(CCCc2nc3ccccc3o2)CC1)C1CCCCC1` the value was “inactive”; for `CCOC(=O)C1=C(C)NC(=O)NC1c1ccc(C(=O)OC)cc1` (configuration not stated), “inactive”.
The same measure, in the same setting: as for `CC1CC(=S)Nc2ccccc2N1Cc1ccccc1` (configuration not stated), the figure is 44.7 µM (active); as for `COc1ccc2[nH]cc(CCNC(=O)CNc3nc(Cl)nc4nc[nH]c34)c2c1`, “inactive”; as for `CCOC(=O)c1c(NC(C)=O)sc2c(OCC(=O)Nc3ccccc3C)c(C)ccc12`, “inactive”.
For `Cc1cc(C(F)(F)F)nn1Cc1nc2c3c4c(sc3ncn2n1)CCC4`, the Potency result is “inactive”.
Same read-out and setting: for `Cc1nccn1-c1ccc(NC(=O)[C@H]2O[C@@H](n3ccc(=O)[nH]c3=O)[C@H](O)[C@@H]2O)cc1` the value was “inactive”.
Still for that read-out and setting: as for `CCCC1CCC(=NNC(=S)NCCc2ccccc2)CC1` (configuration not stated), the figure is 44.7 µM (active).
As for `O=C(NNC(=O)C1(c2ccc(Br)cc2)CCCC1)c1ccccc1`, the Potency result is “inactive”.
As to `CN1c2ccc(C=O)c3c(C=O)ccc(c23)N(C)C1(C)C`, the Potency is 28.2 µM (active).
Still for that read-out and setting: for `CCC(=O)Nc1ccccc1-c1nc2ccccc2n(CC(=O)Nc2ccc(NC(C)=O)cc2)c1=O` the value was “inactive”; for `CC(Sc1nc2cc(S(=O)(=O)N3CCCCC3)ccc2o1)C(=O)N1CCc2ccccc21` (configuration not stated), “inactive”; for `CCCOc1ccc(/C(O)=C2/C(=O)C(=O)N(CCN(C)C)C2c2ccc(OC)c(OC)c2)cc1` (configuration not stated), “inactive”.
On the same count and under the same terms, as for `CN1C(=O)c2ccc(NC(=O)C(F)(F)C(F)(F)C(F)(F)F)cc2C1=O`, the entry is “inactive”.
With `N#CC1(Nc2ccc3c4c(cccc24)CC3)CCCCC1`, the Potency was 31.6 µM (active).
Same read-out and setting: for `O=C(c1ccco1)N1CCN(Cc2cccc(C(F)(F)F)c2)CC1` the value was “inactive”; for `Cc1ccc(-n2c(C3CCN(C(=O)c4ccoc4)CC3)n[nH]c2=O)cc1`, “inactive”; for `COc1ccc(Cl)cc1NC(=O)/C(C#N)=C/c1coc2ccc(Cl)cc2c1=O`, “inactive”.
Same read-out and setting: as for `CCOC(=O)N1CCN(Cc2nc3c(c(=O)[nH]c(=O)n3C)n2Cc2ccc(F)cc2)CC1`, the entry is “inactive”; as for `CCOc1ccccc1NC(=O)N1CCN(Cc2nc(-c3ccc(C(=O)NC)cc3)oc2C)CC1`, “inactive”.
On the same count and under the same terms, as for `C(=NCc1ccccc1)c1cn(-c2ccccc2)nc1-c1cccs1`, the figure is 50.1 µM (active); as for `C=CCN(C)C(=O)[C@@H](C)C1CC[C@@]2(C)Cc3sc(NS(=O)(=O)c4ccc(Cl)cc4)nc3[C@@H](C)[C@@H]2[C@H]1O` (some centres not stated), 31.6 µM (active).
As for `N#Cc1ccc(C(C(=O)NCc2ccccc2)n2c(=O)c(-c3ccco3)nc3ccccc32)cc1` (configuration not stated), the Potency was 17.8 µM (active).
The same measure, in the same setting: as for `Cc1ccccc1N1CCN(S(=O)(=O)c2ccc3ccccc3c2)CC1`, the entry is “inactive”; as for `CNc1c(NC(=O)Nc2ccc(F)cc2F)c(=O)oc2ccccc12`, “inactive”.
Same read-out and setting: as for `CCc1nc(Nc2ccc3nccnc3c2)c2oc3ccccc3c2n1`, the entry is “inactive”; as for `O=C(/C=C/c1cc2cc(Cl)ccc2o1)NC1CCCC1`, “inactive”; as for `CCN(CC)C(=O)CSc1ncc(-c2ccc(Br)cc2)o1`, “inactive”.
For `COc1ccc(C(=O)c2sc(Nc3cccc(F)c3)nc2N)cc1`, the Potency entry was “inactive”.
Same read-out and setting: for `N#Cc1cccc(NC(=O)O[C@@H]2CO[C@H]3[C@@H]2OC[C@@H]3Nc2nccc(-c3ccccc3)n2)c1` the value was “inactive”; for `CC1(c2ccccc2)N(Cc2ccccc2F)C(=O)OC12CCN(Cc1c[nH]c3ccccc13)CC2` (configuration not stated), 28.2 µM (active); for `CCN(CC)S(=O)(=O)c1ccc2c(c1)c(=O)n(CC(=O)N1CCCCCC1)c(=O)n2C`, “inactive”.
Consider `O=C(Nc1ccc(N2CCOCC2)c(Cl)c1)c1ccc2c3c(cccc13)CC2`, for which the Potency result is “inactive”.
On the same count and under the same terms, for `CCOC(=O)c1cc(NCc2c(Cl)cccc2Cl)ccc1N1CCOCC1` the value was “inactive”; for `CC(=O)NC1(C)CN(Cc2ccc(-c3ccc4c(ccn4C)c3)s2)C1`, “inactive”; for `CN(CCCNC1CCC2(CCNCC2)CC1)c1ccccc1`, 10 µM (active).
Same read-out and setting: for `CCOC(=O)c1c(S(=O)(=O)N2CCCC(C(=O)NCc3cccc(C)c3)C2)c(C)n(C)c1C` (configuration not stated) the value was “inactive”; for `CN(C)C[C@@H]1CN(Cc2ccccn2)C[C@H]1NC(=O)c1cc(F)ccc1Cl`, “inactive”.
The same measure, in the same setting: for `COc1ccc(C2C(C#N)=C(N)N(c3ncn[nH]3)C3=C2C(=O)CCC3)cc1` (configuration not stated) the value was “inactive”; for `CCC(C)Cn1c(O)cc2nn(-c3nc4ccccc4s3)c(=O)c-2c1C` (configuration not stated), 31.6 µM (active); for `O=C(OCCN1C(=O)c2ccccc2C1=O)Oc1ccccc1`, “inactive”.

The values above are taken from PubChem BioAssay AID1671190 (National Center for Advancing Translational Sciences (NCATS), 2021).
